Source: PubChem (National Center for Advancing Translational Sciences (NCATS))
Rows were chosen to be rich in hits. Some 3.1% of all compounds tested hit in one or more screens of this group.
PI4K2A block: inhibitors of human PI4K2A | purified PI4K2A, ADP-Glo luminescence, 1 h; active compounds read low | activity change, negative = inhibition, % at 76.9 µM | 420,000 tested, 0.13% active | AID 1346378; in the data active means activity change below about -50%; inconclusive means mostly about -30% to -49%;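 further: -100% = wells without enzyme as full effect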
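ADP-Glo luminescence measured ADP generated by PI4K2A enzyme (4 ug/mL before mixing) with 1.2 mM PI substrate (pre-mix) and 300 microM ATP (pre-mix). Tris pH7.5 buffer with MgCl2, Triton X-100; 1 h reaction at ambient temperature.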
PLK1 PBD block: blocks phosphopeptide binding to human PLK1 polo-box domain. P53350. Plk1 PBD binding of FITC phosphopeptide, fluorescence polarization. Potency, µM, for inactives: max response, negative = inhibition, most hits filed as inhibitors. 360,000 tested, 2.8% active; further: potency means the concentration at half of the fitted maximal effect; series mostly up to about 57 µM; nearly all actives have a fitted effect of over 65% in size
GLS inh: blocks human kidney-isoform glutaminase activity; O94925; GLS enzymatic activity, qHTS titration; Potency, µM (titrated, usually from 45.5 µM), inactives show at the top dose activity change, negative = inhibition, hits mostly inhibitors; 410,000 tested, 0.21% active; AID 624170; further: potency means the concentration at half of the fitted maximal effect
Target sequence (O94925 whole entry, looked up, canonical isoform): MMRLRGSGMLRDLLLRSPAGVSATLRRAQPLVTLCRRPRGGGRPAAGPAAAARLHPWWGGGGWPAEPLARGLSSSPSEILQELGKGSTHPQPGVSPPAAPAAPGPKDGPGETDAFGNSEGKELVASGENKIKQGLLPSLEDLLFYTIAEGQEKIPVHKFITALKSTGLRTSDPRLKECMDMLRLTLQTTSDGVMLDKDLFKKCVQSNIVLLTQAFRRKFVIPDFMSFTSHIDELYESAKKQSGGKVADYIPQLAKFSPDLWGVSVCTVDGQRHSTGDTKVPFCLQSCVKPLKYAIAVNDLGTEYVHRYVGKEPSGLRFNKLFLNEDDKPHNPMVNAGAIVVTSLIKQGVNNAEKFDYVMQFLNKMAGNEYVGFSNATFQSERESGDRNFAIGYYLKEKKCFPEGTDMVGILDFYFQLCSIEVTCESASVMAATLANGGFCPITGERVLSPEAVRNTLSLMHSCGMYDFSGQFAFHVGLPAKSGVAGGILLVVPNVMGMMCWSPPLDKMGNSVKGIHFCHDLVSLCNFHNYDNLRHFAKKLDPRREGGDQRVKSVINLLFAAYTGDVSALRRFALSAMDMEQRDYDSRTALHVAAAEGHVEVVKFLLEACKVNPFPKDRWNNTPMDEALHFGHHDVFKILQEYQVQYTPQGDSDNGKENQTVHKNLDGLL
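Human kidney-isoform GLS in 45 mM KH2PO4 pH 8.2, 0.02% Tween-20, with compound, started with 1mM L-Glutamine (added stock). Glutamate oxidase/HRP/Amplex red coupled fluorescence read at start and after 30 min at RT.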
VDR inh: blocks the human vitamin D receptor. Potency, µM, for inactives: max response, negative = inhibition, most hits filed as inhibitors. 400,000 tested, 0.93% active. VDR-SRC2-3 peptide fluorescence polarization, 2 h. AID 504847; further: potency means the concentration at half of the fitted maximal effect
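Compounds are added to VDR with labelled SRC2-3 coactivator peptide and held 2 h at room temperature. Inhibition of the VDR–peptide interaction is then read as a change in fluorescence polarization.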
KAT2A inh: blocks human GCN5L2 histone acetyltransferase; Q92830; GCN5L2 HAT assay, ThioGlo1 CoA-SH fluorescence; Potency, µM (doses to about 58.9 µM), without a hit: top-dose activity change, negative = inhibition, actives largely listed as inhibitors; 390,000 tested, 0.21% active; further: potency means the concentration at half of the fitted maximal effect
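Free CoA generated was detected with ThioGlo1 (50uM) fluorescence at Ex340nm/Em540nm, read immediately and after 20 min at room temperature. Enzyme, 20 nM in HEPES pH 7.5 buffer, saw compounds 15 min before adding 75uM H3(1-25) peptide and 70uM acetyl-CoA.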
* marks the source's active call; other numbers are inactive results; ? = inconclusive; nt = no result shown; ! = not confirmed by another sample; [ ] = remark or other dose. Unless noted, the call rests on the fitted dose curve; in most records, active means well fitted curve in the direction sought with a large enough effect; inconclusive means small, poorly fitted or top-dose-only effect, or another doubt; inactive means no such curve, though single readings can be large; an effect the other way counts as inactive or inconclusive. Unless noted, on the % scale 0 is the no-effect control and ±100 the full control effect.

SMILES	PI4K2A block	PLK1 PBD block	GLS inh	VDR inh	KAT2A inh
CCOC(=O)c1ccc(-n2c(N)c(C(=O)NCc3ccco3)sc2=S)cc1	-2.1	23.8µM*	5.3%	?	-25.6%
Nc1cc(S(=O)(=O)Nc2ccccc2Cl)ccc1N1CCCC1	3.6	-6.0%	24.3%	10.3%	-4.8%
CC1CCc2nc3ncn(Cc4ccc(Cl)cc4)c(=O)c3cc2C1 (stereo unspecified)	1.1	nt	-12.0%	10.7%	-10.7%
O=c1oc2cc(OCc3c(F)cccc3Cl)ccc2cc1-c1ccccn1	-6.7	-3.8%	9.2%	21.8%	-3.9%
O=C(O)c1cnc(-c2ccccc2)nc1Sc1ccc(Cl)cc1Cl	0.4	26.7µM*	-2.7%	?	-9.1%
COc1ccc(-c2cc(C(=O)Nc3cc(C)nn3-c3ccccc3)no2)cc1OC	-1.0	37.7µM*	5.2%	-17.9%	-6.5%
COc1cccc2oc(SC)cc(=O)c12	nt	nt	nt	-24.9%	12.1%[135 µM]
COc1ccc(-c2cc(C3C4C=CCC(C)C4C(=O)N3Cc3ccccc3)ccc2F)cc1 (stereo unspecified)	nt	nt	nt	-14.7%	nt
O=C1CC(=O)N(c2cccc(F)c2)N1	-5.8	-7.9%	0.8%	-24.4%	0.9%
COCCN=c1scc(-c2cccs2)n1/N=C/c1ccc(O)c(O)c1O	-13.1	7.52µM*	?	-28.6%	-24.8%
CC1CCCC(C)N1C(=O)COC(=O)CSc1ccc([N+](=O)[O-])cc1 (stereo unspecified)	0.9	18.9µM*	1.6%	-29.7%	-11.1%
Cc1occc1-c1nnc(SCC(=O)NCC2CCCO2)n1C (stereo unspecified)	6.0	29.9µM*	12.6%	-18.6%	-2.5%
O=S(=O)(Nc1c(O)ccc2ccccc12)c1ccccc1	-4.9	23.8µM*	15.6%	?	nt
Cc1nc2scc(C)n2c(=O)c1S(=O)(=O)NCCc1ccccc1	7.1	11.9µM*	1.2%	?	-1.4%
CCC(=O)O[C@]1(C(=O)COC)[C@@H](C)C[C@H]2[C@@H]3CCC4=CC(=O)C=C[C@]4(C)C3(F)[C@@H](O)C[C@@]21C (stereo partly specified)	-0.4	nt	nt	nt	nt
N#Cc1c(-c2ccccc2)nc(SCC(=O)N2c3ccccc3Sc3ccccc32)[nH]c1=O	4.5	18.9µM*	26.6%	-11.1%	?
O=C(NCCc1ccc(Cl)cc1)C1CCCN1C(=O)Nc1ccc(F)cc1 (stereo unspecified)	8.7	-1.0%	-2.9%	3.7%	2.4%
CCCNC(=O)c1ccc(-c2nc(CS(=O)(=O)c3ccc(C)cc3)c(C)o2)cc1	1.3	nt	0.5%	2.0%	0.6%
Fc1ccc(Cn2ccc3ccc(-c4ccc5ccn(Cc6ccccc6)c5c4)cc32)cc1	3.5	nt	nt	nt	nt
COc1ccc(/C=C/C(=O)Nc2ccccc2)cc1S(=O)(=O)N1CCOCC1	-2.5	-4.0%	-0.6%	3.2%	2.0%
CCOc1ccc2[nH]c3nc(SCC(=O)NCC4CCCO4)nnc3c2c1 (stereo unspecified)	-4.8	-6.5%	2.2%	9.8%	-4.8%
COc1ccc(C(=O)CCN2CCC(C)CC2)cc1	17.1	?	3.0%	79.4µM*	2.5%
Brc1ccc(C2=Nn3c(Cn4nnc5ccccc54)nnc3SC2)cc1	0.1	11.9µM*	-22.1%	?	-20.1%
C=CCC12C=C(OC)C(=O)C(C1=O)C1c3ccccc3CC12 (stereo unspecified)	3.4	nt	nt	nt	nt
C/C(=N\NC(=O)c1cccs1)c1cccnc1	2.6	21.2µM*	?	79.4µM*	-6.2%
SMILES	PI4K2A block	PLK1 PBD block	GLS inh	VDR inh	KAT2A inh
Cc1nc2nc(SCC(=O)NC(C)c3ccccc3)nn2c(C)c1Cc1c(F)cccc1Cl (stereo unspecified)	1.9	nt	2.0%	5.5%	-5.6%
CCOC(=O)CSc1nc2c(c(=O)[nH]c(=O)n2C)n1CCc1ccccc1	5.5	0.6%	0.4%	8.2%	-1.6%
Nn1c(Cc2ccc(F)cc2)n[nH]c1=S	-2.6	18.9µM*	-9.5%	4.4%	-1.6%
CC(c1ccc(NC(=O)OC(C)(C)C)cc1)c1cn(C)c2ccccc12 (stereo unspecified)	-1.1	nt	nt	nt	nt
Cc1ccc2nc(SC(Cc3cc(Cl)ccc3Cl)C(=O)O)[nH]c2c1 (stereo unspecified)	0.6	nt	5.1%	-0.6%	-0.6%
COc1cc2c(cc1NC(=O)CSc1nnc(-c3ccccc3F)n1-c1ccc(C)cc1)oc1ccccc12	-12.6	nt	nt	nt	nt
NCCNc1cccc2ccccc12	-7.0	nt	20.2%	50.1µM*	-27.9%
CSc1nnc(Cn2c(=O)sc3ccccc32)n1-c1ccccc1C	1.1	18.9µM*	?	50.1µM*	nt
CCCN(CC(=O)Nc1ccccc1C)C(=O)COC(=O)CSc1ccc([N+](=O)[O-])cc1	-18.5	18.9µM*	-0.1%	?	3.9%
CSc1ccc(CN2C(=O)NC3(CCCCC3)C2=O)cc1	1.3	-9.8%	0.0%	3.5%	-12.7%
Cn1c(SCC(=O)NNC(=O)Cc2ccccc2)nnc1-c1ccc(Cl)cc1	-5.6	-12.9%	2.6%	-10.0%	-0.7%
OC[C@@H]1[C@@H](c2ccc(Cl)cc2)C(c2cccc(Cl)c2)=NN1c1ccccc1	1.0	-12.4%	1.2%	-21.6%	28.2µM*!
CC(=O)Nc1ccc(S(=O)(=O)N2CCN(C(=O)C3COc4ccccc4O3)CC2)cc1 (stereo unspecified)	2.9	-1.5%	19.6%	-1.2%	-1.6%
CN(C)S(=O)(=O)c1cccc(NC(=S)NNC(=O)c2cc3ccccc3cc2O)c1	2.2	23.8µM*	?	-3.2%	?
COc1cccc(-c2nnc(SCC(=O)NCc3ccc4c(c3)OCO4)n2Cc2ccco2)c1	-6.2	-12.5%	8.8%	15.5%	39.8µM*
Cc1cc(Nc2cccc(Cl)c2)nc2ccc(NC(=O)c3ccc(F)cc3Cl)cc12	-3.0	nt	-6.6%	9.6%	-11.2%
CCn1c(SCc2ccc(C#N)cc2)nnc1-c1cccc(Cl)c1	2.3	-8.6%	0.4%	-10.0%	1.5%
C=CCCCCCCCCC(=O)Nc1ncccn1	7.0	11.9µM*	5.9%	?	1.3%
CCOc1ccc(CCNC(=O)c2ccccn2)cc1OCC	-2.3	nt	nt	nt	nt
CCC(=O)N(C)CCc1cc2c(c(OC)c1/C=N/NC(=O)c1ccccc1O)OCO2	-3.3	-0.1%	2.7%	1.3%	-6.7%
Cc1nc2c(C(=O)NCc3ccccc3Cl)c[nH]n2c(=O)c1Cc1cccc(Cl)c1	3.7	nt	4.2%	-23.9%	?
CNc1nc(C)c([N+](=O)[O-])c(Nc2ccc(OC)cc2)n1	-2.4	11.9µM*	?	?	-8.0%
COc1ccc(S[C@]2(C(=O)N3CCN(c4ncccn4)CC3)CC(=O)N(c3ccc(C#N)cc3)[C@@H]2c2ccc(OC)cc2)cc1	-4.4	nt	nt	nt	nt
Cn1c(SCC(=O)NC(c2ccccc2)c2ccccc2)nnc1-c1cccs1	6.6	26.7µM*	-8.4%	?	-3.3%
CC1=C(/C=C/C(C)=C/C=C/C(C)=C/C(=O)Nc2ccc(O)cc2)C(C)(C)CCC1	2.7	-9.4%	-0.2%	-6.7%	-29.0%
